# According to article PMC13423814:
# Tests used:
# [1] = target: 26S proteasome non-ATPase regulatory subunit 5 (UniProt Q16401)
# Histone H2B type 1-L = Histone H2B type 1-L (UniProt Q99880)
# [2] = target: Large ribosomal subunit protein eL28 (UniProt P46779)
# Twinfilin-1 = Twinfilin-1 (UniProt Q12792)
# [3] = target: Heterochromatin protein 1-binding protein 3 (UniProt Q5SSJ5)
# Chain of 26S proteasome non-ATPase regulatory subunit 5 (Q16401 whole entry): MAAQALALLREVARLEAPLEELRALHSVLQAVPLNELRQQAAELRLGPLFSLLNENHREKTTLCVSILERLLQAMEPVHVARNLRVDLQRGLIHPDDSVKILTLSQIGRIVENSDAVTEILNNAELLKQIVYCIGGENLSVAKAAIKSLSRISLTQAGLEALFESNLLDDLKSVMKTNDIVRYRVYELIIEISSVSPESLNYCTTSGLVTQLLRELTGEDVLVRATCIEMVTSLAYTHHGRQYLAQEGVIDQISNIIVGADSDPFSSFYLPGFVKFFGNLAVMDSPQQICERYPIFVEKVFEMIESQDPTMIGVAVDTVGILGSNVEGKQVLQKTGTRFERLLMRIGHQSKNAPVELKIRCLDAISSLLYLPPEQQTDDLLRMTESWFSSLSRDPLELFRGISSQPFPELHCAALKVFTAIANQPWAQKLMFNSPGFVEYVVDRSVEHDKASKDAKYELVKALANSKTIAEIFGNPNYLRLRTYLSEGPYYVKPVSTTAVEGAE
# Chain of Histone H2A.V, Q71UI9 (Q71UI9 whole entry): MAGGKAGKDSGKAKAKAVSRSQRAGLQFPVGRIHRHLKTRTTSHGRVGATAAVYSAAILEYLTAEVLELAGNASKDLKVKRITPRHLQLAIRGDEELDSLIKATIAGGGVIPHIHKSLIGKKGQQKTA
# Chain of 26S proteasome regulatory subunit 4, P62191 (P62191 whole entry): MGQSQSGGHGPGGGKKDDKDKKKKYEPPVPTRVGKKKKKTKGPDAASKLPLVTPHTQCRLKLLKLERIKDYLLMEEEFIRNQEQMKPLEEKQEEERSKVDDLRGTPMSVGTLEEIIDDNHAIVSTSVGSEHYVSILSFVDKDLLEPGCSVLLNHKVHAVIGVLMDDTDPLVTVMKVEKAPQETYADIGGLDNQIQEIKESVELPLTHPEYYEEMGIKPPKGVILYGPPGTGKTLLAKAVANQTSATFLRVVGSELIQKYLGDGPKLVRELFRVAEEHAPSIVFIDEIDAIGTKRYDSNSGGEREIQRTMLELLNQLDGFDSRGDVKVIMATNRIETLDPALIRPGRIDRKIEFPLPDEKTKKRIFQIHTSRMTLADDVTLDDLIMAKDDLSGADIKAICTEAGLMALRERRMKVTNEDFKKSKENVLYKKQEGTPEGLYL
substance,measurement,setting,value
"26S proteasome regulatory subunit 4, P62191",listed as a hit,[1],yes
"Histone H2A.V, Q71UI9",listed as a hit,Histone H2B type 1-L,yes
"Calmodulin-3, P0DP25",listed as a hit,[2],yes
"Actin, cytoplasmic 1, P60709",listed as a hit,Twinfilin-1,yes
"Histone H4, P62805",listed as a hit,[3],yes
